High-throughput results (PubChem BioAssay)
UBC13 inh: blocks human UBC13 polyubiquitin chain formation | P61088 | TR-FRET | inhibition, % at 20 µM | 330,000 compounds, 0.47% hits | AID 485273; in the data active = inhibition above about 45%, passing the limit was not always enough
MEKK2 WT-MEK5: raises or lowers MEK5 binding to wildtype human MEKK2 PB1 domain; Q9Y2U5; bead flow cytometry, Alexa488-MEK5 binding to MEKK2 WT; actives lie on both sides; binding response (% of control), % at 10 µM; AID 1531; 290,000 compounds, 1.1% hits; in the data active = binding response below about 67% or above about 130%
MEKK2mut PB1 HTS: signal of MEK5 binding to mutant human MEKK2 PB1 domain; bead flow cytometry, Alexa488-MEK5 binding to MEKK2 mutant; AID 1530; 290,000 compounds, 0.35% hits; percent response, % at 10 µM; in the data active = percent response above about 24%, passing the limit was not always enough
ATG4B inh: inhibitors of human ATG4B cysteine protease; Q9Y4P1; ATG4B cleavage of LC3-PLA2, NBD-HPC fluorescence, 1 h; inhibition, % at 8.33 µM; 340,000 compounds, 0.51% hits; AID 504462; in the data active = inhibition above about 40%
Target sequence (Q9Y4P1 whole entry, looked up): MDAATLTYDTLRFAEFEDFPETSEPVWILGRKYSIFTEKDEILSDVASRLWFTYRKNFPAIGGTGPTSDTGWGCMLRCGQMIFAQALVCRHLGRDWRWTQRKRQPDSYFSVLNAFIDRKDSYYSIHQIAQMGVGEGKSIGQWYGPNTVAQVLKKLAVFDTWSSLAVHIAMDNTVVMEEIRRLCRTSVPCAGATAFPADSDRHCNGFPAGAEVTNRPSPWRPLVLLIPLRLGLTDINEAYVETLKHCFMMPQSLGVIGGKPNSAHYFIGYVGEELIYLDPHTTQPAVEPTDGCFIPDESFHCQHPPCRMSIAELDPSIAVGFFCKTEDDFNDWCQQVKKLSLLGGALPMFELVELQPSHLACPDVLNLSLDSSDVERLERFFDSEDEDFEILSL
PREPL inhibitor: inhibitors of human prolyl oligopeptidase-like enzyme PREPL. recombinant PREPL, fluorescence polarization activity-based probe. 320,000 compounds, 0.68% hits. inhibition, % at 5.96 µM. Q4J6C6; in the data active = inhibition above about 43%
MEKK3 PB1 HTS: MEKK3-MEK5 PB1 interaction, increase or decrease; Q99759; bead-based flow cytometry, Alexa488-MEK5 binding to MEKK3; actives lie on both sides; 0 = blocked by unlabeled MEK5, 100 = vehicle; binding response (% of control), % at 10 µM; 290,000 compounds, 1.4% hits;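 active = binding response more than 3 SD above or below the average of its plate-row segment, actives on both sides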;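 also: Alexa488 bead fluorescence after subtracting the streptavidin-only scavenger bead signal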
ATG4B conf: confirmation of human ATG4B inhibitors. shares compounds with ATG4B inh. ATG4B protease fluorescent substrate cleavage assay. inhibition, % at 8.33 µM. 320 compounds, 92% hits. AID 504757; in the data active = inhibition above about 39%
PLA2 counter: inhibits human PLA2, flagging false ATG4B inhibitors; shares compounds with ATG4B inh; purified PLA2, NBD-C6-HPC fluorescence, 45 min; inhibition, % at 8.33 µM; 1,600 compounds, 66% hits; AID 588402; in the data active = inhibition above about 50%
Numbers stand for hits; i = inactive; ? = inconclusive; nt = no result given. Most compounds without a hit are left out; they make up all but 3.1% or so of the library.

SMILES	UBC13 inh	MEKK2 WT-MEK5	MEKK2mut PB1 HTS	ATG4B inh	PREPL inhibitor	MEKK3 PB1 HTS	PLA2 counter	others
CCc1ccc(N2C(=O)CN(Cc3ccc(OC)c(OC)c3)C2=S)cc1	i	i	i	i	i	i	nt
O=C(NCc1cccc(C(F)(F)F)c1)c1cc(Cl)cc(Cl)c1	i	i	i	52	i	i	i	ATG4B conf=60
O=C(COC(=O)c1cc(Cl)ccc1[N+](=O)[O-])NCc1ccc(Cl)cc1Cl	i	i	i	52	i	i	i	ATG4B conf=65
COc1ccc(-c2csc(NC(=O)c3ccccc3NS(=O)(=O)c3ccc(F)c(F)c3)n2)cc1	i	i	i	69	i	i	80
COc1ccc(N2C(=NC(=O)c3ccccc3)SC3CS(=O)(=O)CC32)cc1 (stereo not given)	i	i	i	i	i	i	nt
CCOC(=O)c1cc(-c2ccc3c(c2)OCCO3)nc2c1c(C)nn2CCC#N	?	i	i	i	i	i	nt
COc1ccc(Cl)cc1NC(=O)Nc1cccc([N+](=O)[O-])c1C	i	i	i	78	i	i	86
Cc1noc(C)c1CSc1nc2ccccc2c(=O)n1-c1ccc(Cl)cc1	i	i	i	71	i	i	70
COC(=O)C(Cc1ccc(OC(=O)c2ccccc2Cl)cc1)N1Cc2ccccc2C1=O (stereo not given)	i	i	i	82.6	i	i	86.2
Cc1ccc(N2C(=O)CN(Cc3ccccc3)C2=S)cc1C	i	i	i	75	i	i	79
CCOc1ccc(C(=O)Nc2ccccc2-c2ccccc2)cc1Cl	?	i	i	45	i	i	i
Cc1ccc(S(=O)(=O)N(Cc2cc3ccccc3[nH]c2=O)c2cccc(C)c2)cc1	i	i	i	i	i	i	nt
C#CCCc1ccccc1/C=[N+](/C)[O-]	i	nt	nt	i	i	nt	nt
Cc1ccc2[nH]c(C(=O)N3CCCCC3)cc2c1	i	i	i	i	i	i	nt
C/C=C/c1ccc(Oc2nnnn2-c2ccc(C(N)=O)cc2)c(OC)c1	i	i	i	69	i	i	80
Cc1cccc(C(=O)NCC(=O)OCc2nc(N)nc(Nc3ccccc3C)n2)c1	i	nt	nt	i	i	nt	nt
Cc1ccc([N+](=O)[O-])cc1NC(=O)CSc1nnc(C)n1CC1CCCO1 (stereo not given)	i	i	i	i	i	i	nt
Cn1nc(-c2ccccc2)cc1NC(=O)CCCC(=O)O	i	i	i	i	i	i	nt
CCc1nc2cccnc2n1-c1ccc(CC(=O)NC(C)CC)cc1 (stereo not given)	i	i	i	i	nt	i	nt
O=C(CCN1C(=O)/C(=C/c2ccco2)SC1=S)Nc1ccc(O)cc1C(=O)O	i	i	i	43	nt	i	i
O=C(O)/C=C/C(=O)Nc1ccc(C2(c3ccc(NC(=O)/C=C/C(=O)O)cc3)c3ccccc3-c3ccccc32)cc1	i	i	i	55	i	i	65
Cc1nc(NC(=O)c2ccccc2)sc1-c1csc(NCc2ccccc2)n1	i	i	i	45	i	i	66
O=C(N/N=C1\CC2CC=CC12)c1ccc(COc2ccccc2)cc1 (stereo not given)	i	i	i	i	i	i	nt
O=c1c2ccccc2nc(SCc2ccc([N+](=O)[O-])cc2)n1-c1ccccc1	i	i	i	40	i	i	i
Cc1ccc(-n2nnnc2SCC(=O)Nc2ccccc2-c2ccccc2)cc1C	i	i	i	52	i	i	i
